Screening data deposited in PubChem BioAssay by National Center for Advancing Translational Sciences (NCATS).
Cycloheximide cs: Cycloheximide Counterscreen for Small Molecule Inhibitors of Shiga Toxin | cell reporter, cycloheximide protein synthesis inhibition counterscreen | max response, % | hit rate 12% among 300,000 | AID 2314, 2010; in the data active = max response mostly above about 13%, no sharp cut-off; inactive = mostly below about 14%; also: read at 38.3 µM for the half of the compounds with a filed dose; 0% is about no effect
Pf growth 96h: Primary qHTS for delayed death inhibitors of the malarial parasite plastid, 96 hour incubation; P. falciparum luciferase reporter growth, 96 h; Potency, µM (titrated, usually from 28.7 µM), for the others: at the top dose activity change, negative = inhibition, actives largely listed as inhibitors; hit rate 6.9% among 320,000; AID 504834, 2011; also: potency is read from the fitted curve at half-maximal effect; % is scaled to controls: 0 for no effect and ±100 for the full control effect
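P. falciparum expressing integrated firefly luciferase grown in erythrocytes (2% hematocrit, 0.05% parasitemia final) with compounds for 96 hours at 37 C, 5% CO2. Growth inhibition read as loss of luminescence after adding luciferase detection reagent.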
Pf growth 48h: Primary qHTS for delayed death inhibitors of the malarial parasite plastid, 48 hour incubation; P. falciparum luciferase growth in erythrocytes, 48 h; Potency, µM (doses to about 28.7 µM), inactives show at the top dose activity change, negative = inhibition, most hits filed as inhibitors; hit rate 5.9% among 310,000; also: potency is read from the fitted curve at half-maximal effect; % is scaled to controls: 0 for no effect and ±100 for the full control effect
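Compounds are pin-transferred into medium, infected erythrocytes (2% hematocrit, 0.1% parasitemia final) are added, and plates sit one parasite generation at 37 C in 5% CO2. Detection reagent is then added and luminescence measured.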
Shiga inhibitor: A qHTS for Small Molecule Inhibitors of Shiga Toxin; inhibition, % at 38.7 µM; hit rate 9.2% among 290,000; Vero cells, Shiga toxin protein synthesis inhibition reporter; in the data active = inhibition mostly above about 28%, no sharp cut-off; inactive = mostly below about 43%; also: 0% is about no effect
HCMV antiviral: qHTS Assay for inhibitors of the human cytomegalovirus (HCMV). HFF cells, HCMV-luciferase reporter, 72 h; active compounds read low. activity change, negative = inhibition, % at 57.5 µM. hit rate 4.5% among 410,000; in the data active = activity change below about -60%; inconclusive = no clear call, values can overlap the other calls; inactive = above about -39%; also: % is scaled to controls: 0 for no effect and ±100 for the full control effect
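Compounds were evaluated in HFFs infected with an HCMV luciferase reporter virus (MOI 1 PFU/cell). Luciferase in lysates collected 72 h post infection served as the replication measure.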
An asterisk follows results filed as active; i = inactive; ? = inconclusive; / = no result shown; + = active, no number. Hits are enriched below; roughly 20% of the tested compounds scored in any of these assays. Unless noted, calls follow the shape of the dose curve; as a rule, active = well fitted inhibition curve with a large enough effect; inconclusive = small, poorly fitted or top-dose-only effect, or another doubt; inactive = no such curve, though single readings can be large or run the other way.

SMILES | Cycloheximide cs | Pf growth 96h | Pf growth 48h | Shiga inhibitor | HCMV antiviral
CC(Oc1ccc(Br)cc1)C(=O)Nc1cc(Cl)ccc1N1CCN(C)CC1 (centres undefined) | / | 11.7µM* | 11.7µM* | / | -4.3
N#CCSc1nc(Nc2ccc3c(c2)OCO3)c2ccccc2n1 | -6.3 | -5.0% | ? | -16.3 | -63.0*
Cc1ccc2c(Sc3ccccc3)c(C(=O)NCc3ccccc3F)[nH]c2c1 | / | / | / | / | -17.7
CCCCNc1c(-c2ccc(OC)c(SC3CCCCC3)c2)nc2ccc(Cl)cn12 | / | / | / | / | -37.0
Cc1ccccc1OCCOc1ccccc1C=C(C#N)C#N | 28.2* | 161.3% | 13.9% | 35.5* | /
CCC(C(=O)OCc1csc(CC(=O)Nc2ccccc2C)n1)c1ccccc1 (centres undefined) | / | ? | 11.7µM* | / | -4.0
O=C(CN1C(=O)/C(=C/c2ccccc2)SC1=S)N1CCN(CCc2ccccn2)CC1 | -3.0 | ? | 6.0% | -2.0 | -90.2*
CC[N+](CC)(CC#Cc1ccccc1)CC(=O)c1ccc(Cl)cc1 | 1.6 | ? | ? | -3.3 | -17.8
Clc1cccc(Cc2c(-c3cccc(Br)c3)nc3c4ccccc4ccn23)c1 | / | / | / | / | 25.4
O=C(NCC1CCCO1)c1ccc[nH]1 (centres undefined) | -1.4 | 24.1% | 16.2% | -9.8 | 10.1
CC(C)(C)NC(=O)C(c1ccncc1)N(Cc1cccs1)C(=O)Cn1nnc(-c2cccs2)n1 (centres undefined) | 8.8 | ? | 2.94µM* | 27.7 | -1.6
O=C1/C(=C\c2cc(Cl)c(O)c(Cl)c2)SC(=S)N1Cc1ccccc1 | -6.1 | ? | ? | 11.1 | -99.0*
COc1cccc(Nc2nc3ccccc3c(=O)[nH]2)c1 | 8.5 | ? | -18.6% | 22.8 | -12.5
CCOc1ccccc1NC(=O)C1Cc2ccccc2CN1S(C)(=O)=O (centres undefined) | -1.7 | 11.7µM* | ? | -20.6 | 44.7
COc1ccccc1N1CCN(/N=C/c2ccc(C(=O)O)cc2)CC1 | 48.2* | ? | 253.5% | 154.1* | 205.1
CC(=O)Nc1ccc(S(=O)(=O)N2CC3(C)CC2CC(C)(C)C3)cc1 (centres undefined) | -1.6 | 1.9% | -28.9% | -12.3 | ?
Cc1cc(-c2ccc(C)c(S(=O)(=O)N(C(C)C)C3CCCCC3)c2)on1 | / | / | / | / | -31.9
O=C(NCc1ccncc1)C12CC3CC(CC(C3)C1)C2 | -0.1 | 1.9% | 5.5% | 42.4 | -21.9
Cc1ccccc1Nc1nc(N)nc(CSc2nnc(C)n2C)n1 | 6.0 | 14.3% | 0.0% | -3.3 | 53.4
COc1ccc(/C=N/N2CCN(c3ccccc3OC)CC2)cc1OC | 16.5* | 6.8% | 12.5% | 35.8 | -2.3
O=C(Nc1sc(-c2ccccc2)cc1C(=O)O)c1ccccc1 | 34.7* | 257.6% | 45.2% | 52.2* | 8.2
Cc1ccc(C)c(NC(=O)CSc2n[nH]c(-c3ccccn3)n2)c1 | 4.7 | -7.3% | ? | 2.0 | ?
C/C(=N\Nc1nccnc1Cl)c1ccc(F)cc1 | 33.1* | -12.4% | 0.0% | 84.9* | 5.8
CCOC(=O)c1c(NC(=O)c2ccco2)n(C2CCCCC2)c2nc3ccccc3nc12 | 7.7 | 10.4µM* | ? | 107.0 | -23.0
Cc1cccc(C(=O)N2CCc3cc(CNC(=O)CCc4ccccc4)ccc32)c1 | / | / | / | / | -21.8
SMILES | Cycloheximide cs | Pf growth 96h | Pf growth 48h | Shiga inhibitor | HCMV antiviral
CSc1cccc(CN2CCC(CO)(Cc3cccc(C(F)(F)F)c3)CC2)c1 | -3.6 | 0.3% | ? | -12.0 | ?
CC(=O)NC(C)(c1ccccc1)c1nc(-c2ccc(S(C)(=O)=O)cc2)cs1 (centres undefined) | / | / | / | / | 7.2
Cc1ccccc1S(=O)(=O)Cc1ccc(C(=O)N(C)C2CCCCC2)o1 | 6.3 | ? | -0.5% | 8.9 | 18.5
C#CCOC(=O)C[N+](C)(C)CC#Cc1ccccc1 | -2.5 | ? | 2.9% | -2.1 | -34.7
COC(=O)C1=C(C)N(Cc2cccc(C(F)(F)F)c2)C(=NCc2ccc(C(F)(F)F)cc2)NC1c1ccc(C(F)(F)F)cc1 (centres undefined) | / | / | / | / | -100.7*
CSCCC(NC(=O)c1ccccc1Br)C(=O)N1CCCCCCC1 (centres undefined) | / | 11.9% | ? | / | -15.2
Cc1n[nH]c(=S)n1-c1ccccc1 | 4.8 | ? | ? | 1.7 | 11.7
CCc1cccc(CC)c1N(COC)C(=O)CCl | / | / | / | / | -12.7
CC1CCCCN1CCCNC(=O)c1nn(C)c2c1CS(=O)(=O)c1ccccc1-2 (centres undefined) | -3.7 | 11.7µM* | 13.1% | 13.6 | -37.2
COc1cc(OC)c(NC(=O)c2sc3ncn(CC(=O)N4CCN(c5ccccn5)CC4)c(=O)c3c2C)cc1Cl | 0.3 | ? | -28.6% | 0.5 | -25.9
Cc1ccc(NC2=NCC(=O)N2C2CCCC2)cc1C | 0.9 | ? | 13.3% | 10.5 | 22.7
CN(C)/C=C/C(=O)c1ccc(-n2cccc2)cc1 | 30.2* | 70.3% | i | 74.6* | 29.8
CN(C)/C=C/C(=O)c1ccc(Cl)cc1 | 8.9 | 33.2% | -18.4% | -5.2 | -15.2
COCCn1nnnc1CN(Cc1ccco1)Cc1cc2cc3c(cc2[nH]c1=O)OCO3 | -5.4 | -10.6% | 6.0% | -33.4 | 6.4
COc1ccc(-n2c(=O)c(CCC(=O)N(C)Cc3ccccc3C)nc3ccccc32)cc1 | -1.8 | 8.28µM* | 10.4µM* | -4.4 | -30.8
O=C(c1ccc(CSc2nc3ccncc3n2Cc2ccccc2F)cc1)N1CCCCC1 | / | / | / | / | -62.3*
CN(CC(=O)N1CCc2ccccc21)S(=O)(=O)c1cccs1 | 61.3* | 1.4% | / | 98.9* | 95.4
O=C1NCCCC1C(=O)N1CCCCC1 (centres undefined) | 1.3 | 42.0% | -0.1% | -9.0 | 36.0
CCCCOC(=O)c1ccc(NC(=O)C2(c3cccs3)CCOCC2)cc1 | / | / | / | / | 4.2
Cc1ccc(Cn2cc(CN3CC(N4CCN(CCO)CC4)CS3(=O)=O)nn2)cc1 (centres undefined) | / | / | / | / | -15.1
O=C(CSc1nc(=O)n(Cc2ccco2)c2c1CCC2)Nc1ccccc1C(F)(F)F | / | / | / | / | -38.2
Cc1cc(OC(=O)c2ccc(C(C)(C)C)cc2)c([N+](=O)[O-])c(=O)[nH]1 | -3.2 | 0.7% | -7.0% | -10.3 | 22.0
N#Cc1ccc(CSc2nnc(COc3ccccc3)n2-c2ccccc2)cc1 | -2.4 | ? | / | -5.9 | -20.1
CCN(CC)CCOc1c(Br)ccc2c1sc1nc3n(c(=O)c12)CCC3 | -3.5 | 13.1µM* | ? | 1.0 | -19.2
COc1ccc(NC(=O)COc2coc(CN3c4ccccc4CC3C)cc2=O)cc1 (centres undefined) | / | 8.28µM* | ? | / | 10.3
O=C(Nc1nc2ccccc2[nH]1)C1CCC1 | 41.6* | -18.4% | 223.7% | 108.5* | 29.6
CCOc1ccc(NC(=O)N2CC=C(c3c[nH]c4ccccc34)CC2)cc1 | / | / | / | / | 0.0
O=C(NCc1ccc(F)cc1)c1cc(Sc2ccc(F)cc2F)nc2ccccc12 | / | / | / | / | 15.1
CCn1nnc2cc(C(=O)Nc3cc(C)ccc3C)ccc21 | / | / | / | / | -12.7
